{"source": "PubChem BioAssay (NCATS)", "note": "Inconclusive results are not listed. Unmarked numbers belong to inactive results. Calls of active or inactive are those of the source. The call rests on the fitted dose curve; in most records, active means well fitted inhibition curve with a large enough effect; inconclusive means small, poorly fitted or top-dose-only effect; inactive means flat fitted curve, though single readings scatter. Further: nearly all actives have a fitted effect of over 70% in size.", "data": [{"test_system": "Zika virus NS2B-NS3 protease (linked construct)", "test": "Confirmatory screen NINDS AMC qHTS for Zika virus inhibitors (AID 1347152);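 further: AMC fluorescence gain from cleaved Bz-Nle-KRR-AMC substrate over 15 min; top concentration of the series differs between compounds; 0% = no-inhibitor control and -100% = no-enzyme control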", "settings": "Purified linked NS2B-NS3, AMC substrate fluorescence; series mostly up to 56.6 µM; activity change, negative = inhibition: at the top concentration", "outline": "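Concentration-response confirmation used the NINDS linked protease (NS2B hydrophilic domain joined to NS3 protease domain), 1 nM, with a 15-min compound preincubation. Substrate, Nle-KRR-AMC at 10 microM, was read by UV fluorescence before and after 15 min.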", "units": {"activity change, negative = inhibition": "%"}, "values": [{"smiles": "CCc1nc(N)nc(N)c1-c1ccc(Cl)cc1", "activity change, negative = inhibition": 11.2}, {"smiles": "COc1cc2c(cc1OC)C1CC(=O)C(CC(C)C)CN1CC2", "note": "(configuration not stated)", "activity change, negative = inhibition": -2.14}, {"smiles": "Cc1c(OCC(F)(F)F)ccnc1CS(=O)c1nc2ccccc2[nH]1", "note": "(configuration not stated)", "activity change, negative = inhibition": 2.05}]}, {"test_system": "Zika virus NS2B-NS3 protease (unlinked complex)", "test": "Confirmatory screen GU AMC qHTS for Zika virus inhibitors (AID 1347153);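 further: percent inhibition with 0% = no inhibitor control and 100% = no enzyme control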", "settings": "Recombinant NS2B-NS3 protease, AMC substrate fluorescence; series mostly up to 57.1 µM; activity, negative = inhibition: at the top concentration", "outline": "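Noncovalent NS2B hydrophilic domain/NS3 protease complex (25 nM) in 10 mM Tris-HCl pH 8.0, 0.01% Tween 20 was preincubated 15 min at room temperature with compounds. Then 10 µM AMC substrate (Km 18.3 µM) was added; fluorescence was read over 15 min and fitted to a 4-parameter Hill equation.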", "units": {"activity, negative = inhibition": "%"}, "values": [{"smiles": "CCc1nc(N)nc(N)c1-c1ccc(Cl)cc1", "activity, negative = inhibition": 18.9}, {"smiles": "COc1cc2c(cc1OC)C1CC(=O)C(CC(C)C)CN1CC2", "note": "(configuration not stated)", "activity, negative = inhibition": -3.91}, {"smiles": "Cc1c(OCC(F)(F)F)ccnc1CS(=O)c1nc2ccccc2[nH]1", "note": "(configuration not stated)", "activity, negative = inhibition": 14.7}, {"smiles": "CN(C)C(=O)[C@H](O)[C@H](Cc1ccccc1)NC(=O)c1cc2cc(Cl)ccc2[nH]1", "activity, negative = inhibition": 6.19}]}, {"test_system": "Zika virus NS2B-NS3 protease", "test": "Primary screen GU AMC qHTS for Zika virus inhibitors (AID 1347154); further: potency means the concentration at half of the fitted maximal effect;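 on activity change, negative = inhibition: 0% = no-inhibitor control and -100% = no-enzyme control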", "settings": "Zika NS2B-NS3 unlinked protease, AMC fluorogenic substrate; series mostly up to 54.1 µM; activity change, negative = inhibition: at the top concentration", "outline": "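Unlinked Zika NS2B hydrophilic domain/NS3 protease domain noncovalent complex (25 nM final) in 10 mM Tris-HCl pH 8.0, 0.01% Tween 20, with AMC peptide substrate. Fluorescence (ex 340, em 450 nm) change over 15 min, room temperature; percent inhibition fitted to 4-parameter Hill equation.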", "values": [{"smiles": "O=C1NC(=O)C(c2ccccc2[N+](=O)[O-])=C1Nc1ccc(O)c(Cl)c1", "Potency": "inactive"}, {"smiles": "C[C@@H](N)C1CCC(C(=O)Nc2ccncc2)CC1", "note": "(some centres not stated)", "Potency": "inactive"}, {"smiles": "Cc1cc(O)c2c(c1)C(=O)c1cc(O)cc(O)c1C2=O", "activity change, negative = inhibition": "-4.75%"}, {"smiles": "CC(=O)NC[C@H]1CN(c2ccc(N3CCOCC3)c(F)c2)C(=O)O1", "activity change, negative = inhibition": "5.32%"}, {"smiles": "CCc1nc(N)nc(N)c1-c1ccc(Cl)cc1", "Potency": "inactive"}, {"smiles": "COc1cc2c(cc1OC)C1CC(=O)C(CC(C)C)CN1CC2", "note": "(configuration not stated)", "activity change, negative = inhibition": "6.48%"}, {"smiles": "CNC[C@H](O)c1ccc(O)c(O)c1", "Potency": "inactive"}, {"smiles": "O=C(c1ccccc1)c1ccc2n1CCC2C(=O)O", "note": "(configuration not stated)", "Potency": "inactive"}, {"smiles": "CC1(C)NC(=O)N(c2ccc([N+](=O)[O-])c(C(F)(F)F)c2)C1=O", "Potency": "inactive"}, {"smiles": "C[C@@H](c1ncncc1F)[C@](O)(Cn1cncn1)c1ccc(F)cc1F", "activity change, negative = inhibition": "2.77%"}, {"smiles": "NNc1nncc2ccccc12", "Potency": "inactive"}, {"smiles": "O=c1c(O)c(-c2cc(O)c(O)c(O)c2)oc2cc(O)cc(O)c12", "Potency": "9.61 µM (active)"}, {"smiles": "O=c1ccc2ccc(O)c(O)c2o1", "activity change, negative = inhibition": "-4.92%"}, {"smiles": "NCCCCNCCCN", "activity change, negative = inhibition": "7.07%"}, {"smiles": "NC(=NCc1ccccc1)NC(=O)c1nc(Cl)c(N)nc1N", "activity change, negative = inhibition": "8.39%"}, {"smiles": "Cc1cccc(-c2[nH]ncc2-c2ccc3ncccc3n2)n1", "activity change, negative = inhibition": "-1.34%"}, {"smiles": "Cc1ccc(Nc2nccc(N(C)c3ccc4c(C)n(C)nc4c3)n2)cc1S(N)(=O)=O", "Potency": "inactive"}, {"smiles": "Cc1c(OCC(F)(F)F)ccnc1CS(=O)c1nc2ccccc2[nH]1", "note": "(configuration not stated)", "Potency": "inactive"}, {"smiles": "CCOC(=O)C1=C(O)C(=O)N(Cc2ccccc2)C1", "activity change, negative = inhibition": "10.1%"}, {"smiles": "Clc1ccc2c(N3CCN(CCCN4CCN(c5ccnc6cc(Cl)ccc56)CC4)CC3)ccnc2c1", "activity change, negative = inhibition": "-3.01% [at 25.8 µM]"}]}]}
